This is part of a sample that, as a whole, favours compounds with a hit. Of some 83,000 tested, about 20% had one in any assay.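 96-well plates, one dose, 48 hours. Percent growth reported; active if below 10.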 Values without a mark were called inactive. Active and inactive are the calls of the source.
The molecules below were run on RXF 393 renal (assay: NCI-60 one-dose screen, 48 h (100 = growth as untreated, 0 = no growth, -100 = all killed)). Settings: 10 µM unless noted.

SMILES	growth
COC(=O)C1=Nc2ccc(F)cc2/C1=C\c1sc(Nc2ccc(O)cc2)nc1O	43.6%
COc1ccc(OC)c(Nc2nnc(-c3ccc(Cl)cc3)o2)c1	90.4%
O=C(OC[C@@H]1CO1)c1cccc2c(=O)c3ccccc3[nH]c12	-56.9% (active)
CNC(=O)c1c(NC(=O)c2ccc(C(C)(C)C)cc2)sc2c(CN(C)C)c(O)ccc12	36.2%
C=C1C(=O)O[C@H]2[C@H]1CC/C(COC(=O)c1cc3cc(F)ccc3[nH]1)=C\CC[C@@]1(C)O[C@@H]21	-84.4% (active)
COc1ccc2[nH]cc(-c3nc(-c4cn(C)c5ccncc45)cs3)c2c1	-86.8% (active)
Brc1ccc(-c2cnc3nonc3n2)cc1	74.5%
CC(C)CN1CC(C(=O)Nc2ccc3c(c2)-c2ccccc2C3)CC1=O (stereo not given)	79.7% [50 µM]
COc1cc2ncnc(Nc3ccc(F)c(Cl)c3)c2cc1OCC(=O)N1CCN(c2ccc(F)cc2)CC1	103%
COc1ccc(-c2cn(-c3ccc(Cl)cc3)c(SCC(=O)c3ccc([N+](=O)[O-])cc3)n2)cc1	54.1%
CCN(CC)S(=O)(=O)c1ccc(S(=O)(=O)N2CCC[C@@H](C(=O)N3CCN(C(=O)OC(C)(C)C)CC3)C2)cc1	74.4%
O=C(c1ccc(Cl)cc1Cl)N1c2ccccc2Sc2ccccc21	70%
COc1ccc(C2C3=C(COC3=O)N(CCO)c3cc4c(cc32)OCCO4)cc1OC (stereo not given)	5.27% (active)
N#C/C(=C\c1ccc(-c2ccc(Cl)cc2)o1)c1ccc(Cl)cc1	62.8%
COc1ccc(C2CC(c3ccc(Nc4nc(Nc5ccc(F)cc5)nc(Nc5ccc(F)cc5)n4)cc3)=NN2C(C)=O)cc1 (stereo not given)	94.4%
CCN(CC)CCOc1nc2c3ccc(Cl)cc3nn2c2ccccc12	7.71% (active)
COc1cc2c(cc1O)[C@@]1(C)[C@H](c3ccccc3Br)OC(=O)N1CC2	99.5%
CC(C)(C)c1cc(C=Nc2cccc(C(F)(F)F)c2)c(O)c(C(C)(C)C)c1	94.3%
CCCCCCNc1nc(NCCCCCC)c2[nH]c(NCCCCCC)nc2n1	81%
COc1ccc(C2C(C#N)=C(N)Oc3c2sc2c(Br)cccc32)cc1 (stereo not given)	4.42% (active)

SMILES	growth
CC(/C=C1\SC(=S)N(CC(=O)NC(Cc2c[nH]c3ccccc23)C(=O)O)C1=O)=C\c1ccccc1 (stereo not given)	106%
CCOC(=O)c1c(NC(=O)c2ccc(OC)cc2)sc2c(CN(C)C)c(O)ccc12	53.6%
O=C(CCCCl)NNc1nccc(Nc2ccc(S(=O)(=O)Nc3ccncc3)cc2)n1	117%
Nc1ncnc2c1c(-c1ccc(Oc3ccccc3)cc1)nn2CC1SSCC1O (stereo not given)	17.7%
COc1ccc(NC(=O)c2sc3nc(C)c(C(O)c4ccccc4)cc3c2N)cc1 (stereo not given)	-7.22% (active)
COc1cccc(C(=O)OCC(O)C(=O)NC23CC4CC(CC(C4)C2)C3)c1 (stereo not given)	109%
O=C(CBr)CN1C(=O)c2ccccc2C1=O	120%
O=C(NCc1ccccc1O)c1cccc2ccccc12	95.2%
CCn1cc(C(=O)NN=C2CCCCCC2)c(=O)c2ccc(C)nc21	100%
Nc1c(C(=O)Nc2ccccn2)sc2nc3c(cc12)C(O)CCC3 (stereo not given)	4.65% (active)
COc1ccc(NC(=O)c2ccc(C(=O)Nc3ccc(OC)cc3OC)cc2)c(OC)c1	40.5%
O=C(Nc1ncc(Cc2ccccc2Cl)s1)c1cccs1	82.2%
COc1ccc2nc3ccccc3c(NCc3ccccc3)c2c1	5.86% (active)
Fc1ccc(COc2ccc(Nc3ncnc4sc5c(c34)CCCC5)cc2)cc1	109%
COc1ccc(C2=Nc3c/c(=C\c4c(O)[nH]c5cc(Cl)ccc45)ccc3=N2)cc1	38.1%
N#Cc1c(N2CCOCC2)nc(=S)[nH]c1-c1ccccc1	70.8%
O=C1CCC(C(=O)NN(c2ccccc2)c2ccccc2)N1 (stereo not given)	118%
C/C(C=O)=C\c1ccc2c(c1)OCO2	98.3%
COc1cc2c(/C=C3\C(=O)Nc4ccccc43)c(C(=O)O)[nH]c2cc1C	107%
C/C(=N\Nc1nc(C)cs1)c1cc2ccccc2o1	120%

What follows are molecules tested on SF-268 CNS in the same assay as above. Settings: 10 µM unless noted.

SMILES	growth
COC(=O)C1=Nc2ccc(F)cc2/C1=C\c1sc(Nc2ccc(O)cc2)nc1O	59.8%
COc1ccc(OC)c(Nc2nnc(-c3ccc(Cl)cc3)o2)c1	55.4%
O=C(OC[C@@H]1CO1)c1cccc2c(=O)c3ccccc3[nH]c12	-31.3% (active)
CNC(=O)c1c(NC(=O)c2ccc(C(C)(C)C)cc2)sc2c(CN(C)C)c(O)ccc12	3.83% (active)
C=C1C(=O)O[C@H]2[C@H]1CC/C(COC(=O)c1cc3cc(F)ccc3[nH]1)=C\CC[C@@]1(C)O[C@@H]21	-71.2% (active)
COc1ccc2[nH]cc(-c3nc(-c4cn(C)c5ccncc45)cs3)c2c1	87.1%
Brc1ccc(-c2cnc3nonc3n2)cc1	87.1%
CC(C)CN1CC(C(=O)Nc2ccc3c(c2)-c2ccccc2C3)CC1=O (stereo not given)	60.8% [50 µM]
COc1cc2ncnc(Nc3ccc(F)c(Cl)c3)c2cc1OCC(=O)N1CCN(c2ccc(F)cc2)CC1	79.5%
COc1ccc(-c2cn(-c3ccc(Cl)cc3)c(SCC(=O)c3ccc([N+](=O)[O-])cc3)n2)cc1	73.1%
CCN(CC)S(=O)(=O)c1ccc(S(=O)(=O)N2CCC[C@@H](C(=O)N3CCN(C(=O)OC(C)(C)C)CC3)C2)cc1	73.1%
O=C(c1ccc(Cl)cc1Cl)N1c2ccccc2Sc2ccccc21	50%
COc1ccc(C2C3=C(COC3=O)N(CCO)c3cc4c(cc32)OCCO4)cc1OC (stereo not given)	51.7%
N#C/C(=C\c1ccc(-c2ccc(Cl)cc2)o1)c1ccc(Cl)cc1	81.2%
COc1ccc(C2CC(c3ccc(Nc4nc(Nc5ccc(F)cc5)nc(Nc5ccc(F)cc5)n4)cc3)=NN2C(C)=O)cc1 (stereo not given)	103%
CCN(CC)CCOc1nc2c3ccc(Cl)cc3nn2c2ccccc12	44.6%
COc1cc2c(cc1O)[C@@]1(C)[C@H](c3ccccc3Br)OC(=O)N1CC2	94.7%
CC(C)(C)c1cc(C=Nc2cccc(C(F)(F)F)c2)c(O)c(C(C)(C)C)c1	90.1%
CCCCCCNc1nc(NCCCCCC)c2[nH]c(NCCCCCC)nc2n1	52.5%
COc1ccc(C2C(C#N)=C(N)Oc3c2sc2c(Br)cccc32)cc1 (stereo not given)	38.7%

SMILES	growth
CC(/C=C1\SC(=S)N(CC(=O)NC(Cc2c[nH]c3ccccc23)C(=O)O)C1=O)=C\c1ccccc1 (stereo not given)	92.8%
CCOC(=O)c1c(NC(=O)c2ccc(OC)cc2)sc2c(CN(C)C)c(O)ccc12	98%
O=C(CCCCl)NNc1nccc(Nc2ccc(S(=O)(=O)Nc3ccncc3)cc2)n1	95.9%
Nc1ncnc2c1c(-c1ccc(Oc3ccccc3)cc1)nn2CC1SSCC1O (stereo not given)	48.8%
COc1ccc(NC(=O)c2sc3nc(C)c(C(O)c4ccccc4)cc3c2N)cc1 (stereo not given)	50.3%
COc1cccc(C(=O)OCC(O)C(=O)NC23CC4CC(CC(C4)C2)C3)c1 (stereo not given)	102%
O=C(CBr)CN1C(=O)c2ccccc2C1=O	99.1%
O=C(NCc1ccccc1O)c1cccc2ccccc12	87.9%
CCn1cc(C(=O)NN=C2CCCCCC2)c(=O)c2ccc(C)nc21	84%
Nc1c(C(=O)Nc2ccccn2)sc2nc3c(cc12)C(O)CCC3 (stereo not given)	44%
COc1ccc(NC(=O)c2ccc(C(=O)Nc3ccc(OC)cc3OC)cc2)c(OC)c1	29.7%
O=C(Nc1ncc(Cc2ccccc2Cl)s1)c1cccs1	76.4%
COc1ccc2nc3ccccc3c(NCc3ccccc3)c2c1	44.2%
Fc1ccc(COc2ccc(Nc3ncnc4sc5c(c34)CCCC5)cc2)cc1	89.8%
COc1ccc(C2=Nc3c/c(=C\c4c(O)[nH]c5cc(Cl)ccc45)ccc3=N2)cc1	89.7%
N#Cc1c(N2CCOCC2)nc(=S)[nH]c1-c1ccccc1	87.3%
O=C1CCC(C(=O)NN(c2ccccc2)c2ccccc2)N1 (stereo not given)	83.2%
C/C(C=O)=C\c1ccc2c(c1)OCO2	110%
COc1cc2c(/C=C3\C(=O)Nc4ccccc43)c(C(=O)O)[nH]c2cc1C	96.6%
C/C(=N\Nc1nc(C)cs1)c1cc2ccccc2o1	97.9%

Source: PubChem BioAssay (NCI)
